# Reference: PubChem BioAssay (NCI)
# Compounds without any hit were thinned out: in the full panel of roughly 83,000, 20% have a hit.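 Cell lines were cultured in 96-well plates, exposed to a single compound concentration, and assessed for percent growth 48 hours later.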 A number with no mark means an inactive call. How the source made its calls: active means growth percent below 10; inactive means the rest.
# System: OVCAR-8 ovarian
# Assay: NCI-60 one-dose screen, 48 h (100 = growth as untreated, 0 = no growth, -100 = all killed)
# Settings: 10 µM unless noted
row,Compound,growth [%]
1,O=C(O)C1CCCN1 (stereo unspecified),108
2,CN(C)c1nc2c(N)ncnc2n1C1OC(CO)C(O)C1O (stereo unspecified),107
3,CC(C)(C)n1cc(-c2ccnc(NCCNS(=O)(=O)c3ccc(C(F)(F)F)cc3)c2)c(-c2cccc(O)c2)n1,58.5
4,O=C(Oc1ccccc1[N+](=O)[O-])C1CCCN1C(=O)OCc1ccccc1 (stereo unspecified),97.5
5,O=[N+]([O-])c1ccc(OCCCOc2ccccc2)cc1,105
6,O=c1[nH]c(NCc2ccccc2)nc2nc(Nc3ccc(NC(=S)Nc4ccccc4)cc3)nc(-c3ccc(O)cc3O)c12,87.4
7,COc1ccc(C(=O)N2NC(=O)/C(=C/c3ccc(F)cc3)N=C2c2ccccc2)cc1,97.4
8,CCN(CC)CCOc1ccc(Cl)c(C)c1,104
9,CCCCNC(=O)Oc1ccc(/C(=C(\C)c2ccccc2)c2ccc(OCCN(CC)CC)cc2)cc1,77
10,O=C(O)Cc1cccc(=O)c(O)c1C(=O)O,105
11,COC(OC)c1ccccc1,98.9
12,CCC(C)/C(=C\C#N)NCCCN/C(=C/C#N)C(C)CC (stereo unspecified),100
13,Cc1ccc(N2CCN(C(C)C(N)=O)CC2)cc1 (stereo unspecified),106
14,C[n+]1c(/C=C/c2c(O)ccc3ccccc23)ccc2ccccc21,21.3
15,Cc1c(C(=O)/C=C/c2csc3ccccc23)[n+](=O)c2ccccc2n1[O-],21.1
16,O=C1/C(=C/c2ccccc2)Oc2ccc(O)c(I)c21,96.7
